# Measurements: PubChem BioAssay AID488969 (Vanderbilt High Throughput Screening Facility, 2010)
# Whole data set: some 110,000 compounds, median “z-score” near -0.1, cut for the highest 2% near 2. This excerpt belongs to a sample that is enriched for the highest values. Calls of active or inactive are those of the source.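 Rule for the calls: active = z-score in the third read window above 3 or below -3; inactive = the rest.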 Non-standard residues stand in square brackets, D forms with d. Residues, ends and D or L forms follow the SMILES beside them. ξ: configuration not given here. *: point of attachment. Boc = CC(C)(C)OC(=O)*; ξP = O=C(O)C1CCCN1
# Target: Metabotropic glutamate receptor 8 (Rattus norvegicus) (UniProt P70579)
# Sequence (P70579 whole entry, looked up): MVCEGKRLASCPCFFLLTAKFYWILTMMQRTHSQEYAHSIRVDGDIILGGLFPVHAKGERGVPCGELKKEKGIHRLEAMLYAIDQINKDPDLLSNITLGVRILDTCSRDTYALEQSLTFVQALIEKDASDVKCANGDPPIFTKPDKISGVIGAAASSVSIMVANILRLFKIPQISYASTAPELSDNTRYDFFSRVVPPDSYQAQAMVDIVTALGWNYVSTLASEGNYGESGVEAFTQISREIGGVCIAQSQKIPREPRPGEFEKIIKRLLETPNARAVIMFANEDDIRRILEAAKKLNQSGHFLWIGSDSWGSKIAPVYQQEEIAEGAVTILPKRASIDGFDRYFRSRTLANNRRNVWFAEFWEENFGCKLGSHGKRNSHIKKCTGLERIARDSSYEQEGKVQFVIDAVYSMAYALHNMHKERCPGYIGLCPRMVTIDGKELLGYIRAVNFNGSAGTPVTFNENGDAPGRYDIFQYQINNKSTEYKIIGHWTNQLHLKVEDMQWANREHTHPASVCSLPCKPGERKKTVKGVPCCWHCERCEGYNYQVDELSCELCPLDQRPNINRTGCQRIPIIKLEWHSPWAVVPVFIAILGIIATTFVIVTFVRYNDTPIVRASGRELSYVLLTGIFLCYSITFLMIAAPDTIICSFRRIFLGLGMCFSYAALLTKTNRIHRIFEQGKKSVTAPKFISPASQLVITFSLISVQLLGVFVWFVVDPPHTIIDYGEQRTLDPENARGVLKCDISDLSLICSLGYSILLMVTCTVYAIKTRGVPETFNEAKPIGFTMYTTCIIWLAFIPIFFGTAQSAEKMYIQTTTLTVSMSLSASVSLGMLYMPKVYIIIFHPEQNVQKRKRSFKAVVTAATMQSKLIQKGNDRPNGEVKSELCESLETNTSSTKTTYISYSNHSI
# Assay: rat mGluR8 modulators via GIRK flux, primary screen, cell-based, thallium flux, HTS (AID 488969)
# Details: HEK293 rat mGluR8, GIRK (G protein-gated inwardly rectifying potassium channel) thallium flux, FluoZin2; at 10 µM; stronger effect = higher value; submaximal glutamate (EC20) added with thallium
row,Compound,z-score
1,Cc1ccc(S(=O)(=O)NCCCCCC(=O)N(C)C)cc1,2.19
2,Cc1cc(C)c2cc(C)c3nnc(SCC(=O)NCc4ccc5c(c4)OCO5)n3c2c1,-0.513
3,Cc1cccnc1NC(=S)NC(=O)c1cccs1,0.0645
4,CC(C)(C)NC(=O)C1CCCN(S(=O)(=O)c2cccc3cccnc23)C1 (stereo unspecified),-0.133
5,COc1ccc(-c2nc3c(c(=O)n(C)c(=O)n3C)n2CC2CC(c3ccccc3)=NO2)cc1OC (stereo unspecified),2.08
6,Cc1ccc(C)n1-c1ccc(C(=O)O)cc1,-1.12
7,CN(C)c1ccc(P(=O)(Nc2ccc([N+](=O)[O-])cc2)N2CCOCC2)c(NC(=O)c2cccs2)c1 (stereo unspecified),-0.185
8,Cc1cccc(-n2c(-c3csc(C)c3)n[nH]c2=S)c1,0.189
9,CC1(C)Cc2c(sc3[nH]c(=S)n(Cc4ccccc4)c(=O)c23)CO1,14.5 (active)
10,Cn1cccc1Cc1nnc(SCC(=O)Nc2ccc(F)cc2)n1-c1ccc(F)cc1,-0.84
11,O=C(COC(=O)COc1ccccc1Cc1ccccc1)Nc1cccnc1Cl,-0.941
12,C/C(Cc1ccccc1)=N\NC(=O)c1ccc(F)cc1,0.49
13,CN(C)CCC1Sc2ccccc2Oc2ccccc21 (stereo unspecified),1.77
14,O=C1C2C3C=CC([C@@H]2C(=O)N1c1nccs1)C31CC1 (stereo partly specified),-0.0608
15,CCOC(=O)CSc1nnc(CNc2cccc(Cl)c2)n1C,1.12
16,CSc1nc(N2CCOCC2)c2c(c1C#N)CCCCC2,-0.315
17,CC(C)=C1C2CCC1C1C(=O)N(c3nc(-c4ccc(C(C)C)cc4)c(C)s3)C(=O)C21 (stereo unspecified),-0.0235
18,CNC(=S)NNC(=O)Cc1ccc(O)cc1,0.306
19,COc1ccc(Cl)cc1NC(=O)CS(=O)(=O)c1cccc2nsnc12,0.107
20,COC(=O)c1cc(OC)c(OC)cc1NC(=S)Nc1cccc(Cl)c1,0.731
21,COc1cc(/C=N/NC(=O)C(Cc2c[nH]c3ccccc23)NC(=O)OCc2ccccc2)cc([N+](=O)[O-])c1O (stereo unspecified),-0.505
22,Cc1c(CN(C)CCc2ccccc2)c(=O)n(-c2ccccc2)n1C,-0.04
23,O=C(CCSCCC(=O)NCc1ccco1)NCc1ccco1,-0.212

row,Compound,z-score
1,CCn1c(COc2ccccc2C)nc2ccccc21,-1.56
2,N#C/C(=C\c1c(N(Cc2ccccc2)Cc2ccccc2)nc2ccccn2c1=O)C(N)=O,-1.96
3,Cc1ccc(C(C#N)c2ccc3c(C(F)(F)F)cc(C(F)(F)F)nc3n2)cc1 (stereo unspecified),1.26
4,COc1cc2c(cc1NC(=O)C(C)NCc1ccccc1)oc1ccccc12 (stereo unspecified),0.0909
5,Cc1ccc(-c2cc(C(=O)N/N=C/C=C/c3ccco3)c3ccccc3n2)cc1C,2.64
6,Cc1ccc(OCC(O)Cn2c(=N)n(Cc3ccccc3)c3ccccc32)cc1 (stereo unspecified),4.01 (active)
7,Cc1nc2ccc(S(=O)(=O)NCC(=O)N3CCOCC3)cc2s1,-0.0788
8,S=c1[nH]nc(-c2ccc3ccccc3n2)n1-c1ccccc1,0.119
9,COC(=O)Sc1nc(N2CCOCC2)c2c(c1C#N)CC(C)(C)OC2,-2.52
10,COc1ccc(N(CC(=O)NCc2ccco2)S(C)(=O)=O)cc1Cl,-0.0738
11,Cc1nc(NC(=S)NC(=O)c2cccs2)sc1C(=O)N(C)C,-0.329
12,CCOc1ccc(/C=C/C(=O)NCCc2ccc(OC)c(OC)c2)cc1,-0.114
13,O=C(NCc1cccs1)c1cccnc1C(=O)O,5.74 (active)
14,COc1ccc(S(=O)(=O)n2nc(C)cc2C)c(C)c1C,-0.246
15,CCN(CC)CCN1C(=O)c2oc3ccccc3c(=O)c2C1c1ccc(C)cc1 (stereo unspecified),8.12 (active)
16,OCCNc1ncnc2c1c(-c1ccccc1)c(-c1ccccc1)n2Cc1ccco1,-0.463
17,COc1ccc2nc(NC(=O)CN(c3ccc(C)cc3)S(=O)(=O)c3c(C)nn(C)c3C)sc2c1,0.03
18,COC(=O)CNC(=O)C1CCCN1C(=O)OC(C)(C)C (stereo unspecified) (Boc-[ξP]-Gly-OMe),-0.536
19,CCOc1ccc(OCC)c(NC(=O)c2[nH]c(C)c(C(C)=O)c2C)c1,0.862
20,CN(c1ccc(OCC(=O)OCC(=O)Nc2ccc(F)cc2)cc1)S(=O)(=O)c1ccc(Cl)cc1,-0.231
21,Cc1ccccc1OCCCC(=O)Nc1ccc2c(c1)OCO2,0.157
22,Cc1cccc(OCC(=O)Nc2nc3ccc([N+](=O)[O-])cc3s2)c1C,-0.12
23,O=C(Nc1nnc(-c2ccc3c(c2)OCCO3)o1)c1ccc(Cc2ccccc2)cc1,-0.048

row,Compound,z-score
1,Cc1cccc(NC2=NC(=S)N(CC#N)C23CCCCC3)c1,1.02
2,CCOC(=O)C1=C(C)NC(=O)C(C(N)=O)C12CCCC2 (stereo unspecified),-0.24
3,CC(=O)/C(=N\Nc1ccc(Cl)cc1Cl)Sc1cccc2cccnc12,2.29
4,Cc1cc(=O)[nH]c(SCC(=O)NCCc2ccccc2)n1,1.96
5,Cc1ccc(S(=O)(=O)N2CCN(C(=O)CN3C(=O)NC4(CCOc5ccccc54)C3=O)CC2)cc1 (stereo unspecified),0.106
6,O=C(/C=C/c1ccccc1)NC(NC(=S)Nc1cccc(O)c1)C(Cl)(Cl)Cl (stereo unspecified),2.09
7,O=C(CC(=O)c1cc(Cl)ccc1O)c1ccccc1,3.32 (active)
8,Cc1ccc(-n2c(Cc3cccn3C)nnc2SCC(=O)NC2CCCCC2)cc1,0.061
9,Nc1n[nH]c(-c2ccccc2)n1,0.189
10,CCc1ccc(NC(=O)c2cc(C)on2)cc1,-0.546
11,C/C(=N\O)C(C)/[N+]([O-])=C/c1nc(C)c(C)n1O (stereo unspecified),1.53
12,Cc1ccc2c(c1)/C(=N/OS(=O)(=O)c1ccccc1)CCS2,-0.0781
13,COc1ccccc1Nc1nc2nonc2nc1N1CCCCC1C (stereo unspecified),-0.202
14,Cc1cc(C)n(-c2ccc(C)c(Cl)c2)n1,-0.078
15,CC(C)CCNC(=O)CO/N=C/c1ccccc1OC(F)F,-0.572
16,CN(C)c1cccc(C(=O)Nc2ccc(N3CCOCC3)cc2)c1,-0.0628
17,N#Cc1c2n(c(=O)[nH]c1=O)CCCCC2,-0.0381
18,O=C(CC1Oc2ccccc2NC1=O)NC1CC1 (stereo unspecified),2.19
19,O=C(c1ccccc1-c1ccccc1)N1CCN(c2ccccn2)CC1,-0.0481
20,COc1cc(C)c(N)cc1C(C)C,2.12
21,CN(C)c1ccc(/C=C/c2nnnn2-c2ccccc2)cc1,-0.556
22,Cc1ccc(S(=O)(=O)n2cnc3cc([N+](=O)[O-])ccc32)c(C)c1C,-0.143
23,COC(=O)c1ccc(/C=N/NC(=O)CC(=O)NC(C)C)cc1,-0.108

row,Compound,z-score
1,CC1CC(C)CN(CC(=O)Nc2ccc3c(c2)OCCO3)C1 (stereo unspecified),-0.603
2,CC(C)(C)n1nc2c(c1NC(=O)c1ccco1)CS(=O)C2 (stereo unspecified),0.0777
3,COc1cccc(/C=N/n2c(-c3cccs3)n[nH]c2=S)c1,3.25 (active)
4,Cc1cccc(C(=O)Oc2csc(=S)n2C(=O)c2cccc(C)c2)c1,0.282
5,O=C(NC1CCCC1)c1cccc(NC(=O)c2ccco2)c1,0.253
6,CCCCCCN1N=C(C)C(C(=O)c2ccc(Cl)cc2)C1=O (stereo unspecified),0.521
7,CN(C1CCS(=O)(=O)C1)S(=O)(=O)c1ccc(C2CCCCC2)cc1 (stereo unspecified),0.314
8,COC(=O)C(C)Sc1nnc(Cc2cc(=O)[nH]c(=O)[nH]2)n1-c1ccc(OC)cc1 (stereo unspecified),0.194
9,C=C(C)CNC(=S)Nc1nc2c(cc1C(=O)OCC)CCCC2,3.56 (active)
10,Cc1cc(C)n(CC(O)CN(c2ccccc2)S(=O)(=O)c2ccccc2)n1 (stereo unspecified),-0.261
11,COc1cc(C)c(S(=O)(=O)N2CCOCC2)cc1C(C)C,0.397
12,O=c1cc(C(F)(F)F)oc2c1ccc1ccccc12,-0.211
13,Cc1cc2cc(C(c3nnnn3C(C)(C)C)N(Cc3ccco3)CC3CCCO3)c(=O)[nH]c2cc1C (stereo unspecified),-0.208
14,CCN=c1sc2ccccc2n1CC(O)COc1ccccc1 (stereo unspecified),0.979
15,O=C(c1cc2sccc2n1Cc1ccc(F)cc1)N1CCCc2ccccc21,0.225
16,NNc1nc2c(F)cccc2s1,0.0402
17,CSc1cccc(NC(=O)CN(c2ccc(C)cc2C)S(C)(=O)=O)c1,3.01 (active)
18,CC(C)CCn1c(O)c(N=Nc2ccccn2)c2ccccc21,1.19
19,CC(=O)NC1=NN(C(C)=O)C(C)(CS(=O)(=O)c2ccc(C)c(C)c2)S1 (stereo unspecified),-0.323
20,S=c1sc2c(N3CCN(Cc4ccccc4)CC3)ncnc2n1-c1ccccc1,0.467
21,Cc1ccc(C(C)(C)C)c(OCCCCN2CCCC2)c1,0.658
22,COc1ccc(NC2=NC(=S)N(c3cccc(C)c3)C23CCCCC3)cc1,1.22
23,N#CCCn1c(SCC(=O)Nc2ccc(N3CCOCC3)cc2)nc2ccccc21,2.51

row,Compound,z-score
1,CCOc1ccc(/C=N/NC(=O)c2ccccc2NC(=O)c2ccc(OC)cc2)cc1,-0.0531
2,O=C(O)C1(NS(=O)(=O)c2ccc(Cl)cc2)CCCCC1,-0.168
3,CC(C)(C)C1CCC(OC(=O)c2ccncc2)CC1 (stereo unspecified),0.0808
4,NS(=O)(=O)c1ccc(Cc2ncc(C(F)(F)F)cc2Cl)s1,1.4
5,Cc1ccc(O)c(C(=O)c2cnc3c(c2)COc2ccccc2-3)c1,-0.0344
6,CCOc1ccc(NC(=O)Cn2nnc(-c3ccccc3F)n2)cc1,3.4 (active)
7,CCN(CC)S(=O)(=O)c1cccc(NC(=O)COc2ccc(C#N)cc2OC)c1,-0.191
8,C=CCn1c(-c2ccc(OC)cc2)csc1=Nc1c(C)n(C)n(-c2ccccc2)c1=O,-0.422
9,CC(C)(C)c1ccc(-c2nc(-c3ccncc3)no2)cc1,-0.17
10,CCCN(Cc1ccc(N(C)C)cc1)CC1CC1,-0.858
11,C/C(=N\NC(=S)NCCc1ccccc1)c1ccc(Cl)cc1,1.16
12,Cc1ccc(S(=O)(=O)n2cnc3cc([N+](=O)[O-])ccc32)cc1C,2.81
13,C/C(=N\NC(=O)CSc1nnc(C)s1)c1ccc(O)cc1,0.00192
14,O=C(CSc1nc(C2CC2)nc2ccccc12)NCc1ccc2c(c1)OCO2,-0.21
15,Cc1ccc(C)c(NC(=S)NNC(=O)c2csc3c2CCC(C)C3)c1 (stereo unspecified),13.8 (active)
16,Cc1ccc(-c2n[nH]c(=S)n2/N=C\c2ccco2)cc1,-0.16
17,CC(C)NC(=O)c1ccccc1NC(=O)/C=C/c1cccc([N+](=O)[O-])c1,-0.52
18,CCc1cc(-c2n[nH]c(=S)n2CC(C)C)cs1,1.12
19,O=C(c1cccc(-n2cnnn2)c1)N1CCOCC1,-0.145
